# Only a selection was taken, and the strongest signals are over-represented in it overall.
# Experiments:
# Assay in all cases: glycan array binding signal (z-score within array); higher = stronger binding
# Settings in all cases: glycan notation: IUPAC condensed, linker removed
# [1] = biological target: Fuc(a1-2)Gal(b1-3)GalNAc(b1-3)Gal(a1-4)Gal(b1-4)Glc
# In short: (§1)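 The binding signal is a Z-score computed within each array and averaged over linkers. Arrays of the same protein sequence at different concentrations or buffers were also averaged together. Data originate from 3228 arrays in the Consortium for Functional Glycomics database, kept only where the protein sequence was available.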
# [2] = biological target: Fuc(a1-2)Gal(b1-4)GlcNAc6S
# In short: as §1
# [3] = biological target: Fuc(a1-2)Gal6S(b1-4)GlcNAc
# In short: as §1
# [4] = biological target: Fuc(a1-2)[Gal(a1-3)]Gal(b1-3)GlcNAc
# In short: as §1
# [5] = biological target: Fuc(a1-2)[GalNAc(a1-3)]Gal(b1-4)GlcNAc
# In short: as §1
# Gal(a1-3)GlcNAc = biological target: Gal(a1-3)GlcNAc
# In short: as §1
# Gal(a1-4)Gal(b1-4)Gal = biological target: Gal(a1-4)Gal(b1-4)Gal
# In short: as §1
# Gal(a1-4)Gal(b1-4)GalNAc = biological target: Gal(a1-4)Gal(b1-4)GalNAc
# In short: as §1
# Gal(a1-6)Glc = biological target: Gal(a1-6)Glc
# In short: as §1
# Gal(b1-3)Gal = biological target: Gal(b1-3)Gal
# In short: as §1
# [6] = biological target: Gal(b1-3)[Fuc(a1-4)]GlcNAc(b1-3)Gal(b1-4)GlcNAc
# In short: as §1
# [7] = biological target: Gal(b1-3)[Neu5Ac(b2-6)]GlcNAc
# In short: as §1
# [8] = biological target: Gal(b1-4)GalNAc(b1-3)[Fuc(a1-2)]Gal(b1-4)GlcNAc
# In short: as §1
# [9] = biological target: Gal(b1-4)GlcNAc(b1-3)GalNAc
# In short: as §1
# [10] = biological target: Gal(b1-4)GlcNAc(b1-6)[Gal(b1-3)]GlcNAc
# In short: as §1
# Gal3S6S(b1-4)GlcNAc6S = biological target: Gal3S6S(b1-4)GlcNAc6S
# In short: as §1
# Gal4S(b1-4)GlcNAc = biological target: Gal4S(b1-4)GlcNAc
# In short: as §1
# Gal6S(b1-4)Glc6S = biological target: Gal6S(b1-4)Glc6S
# In short: as §1
# [11] = biological target: GlcNAc(b1-4)[GlcNAc(b1-6)]GalNAc
# In short: as §1
# [12] = biological target: Neu5Ac(a2-3)Gal(b1-3)GalNAc
# In short: as §1
# [13] = biological target: Neu5Ac(a2-3)Gal(b1-4)GlcNAc(b1-3)Gal(b1-4)[Fuc(a1-3)]GlcNAc
# In short: as §1
# [14] = biological target: Neu5Ac(a2-3)Gal(b1-4)GlcNAc(b1-6)[Gal(b1-3)]GalNAc
# In short: as §1
# [15] = biological target: Neu5Ac(a2-3)Gal6S(b1-4)GlcNAc
# In short: as §1
# [16] = biological target: Neu5Gc(a2-3)Gal(b1-4)GlcNAc
# In short: as §1
binder,measurement,setting,value
"Epa1 (Candida glabrata), Q6FUW5_CANGA (protein) MILNPALFLNKCVCIYTTLILLLLTNGGYATSSNDISLASKDPTTFPLGCSPDITTPKKGLSMELYSYDFRKKGSYPCWDAAYLDPNYPRTGYKSHRLLAKVDGVTGNINFYYHATKGCTPQLGHLPASYNYPKPLTMTNFTMLLYGYFRPKVTGFHTFTISADDLLFVNFGAGNAFDCCRRDSSADHFGNYQAYAIWGSKTAKDELTVHLDAGVYYPIRLFYNNREYDGALSFTFKTESNENTVSDFSEYFFSLDDTEEGCPGLISYDSSCASVKTSKIIGIDYHTETPNENLVPITKTIYHLGIPCTGTTTTPLCGSGFYDPLANKCVTINTSSTSSVTKTTSHTTSKEVSFHSSISSQKTLIPKSIPSPYGPIKSQSIPTEMETSSEISSSEYAFSDVISTPSHSPYTKKHSSLNSSSYTSTVIHSLTSYSISQGIFSTSLSEQNITSKSSTDKFSTATSMSNSITQSSIIISQSSTNNENYTTTSMHTSSDKISTETLNNSISTTTSILFSNSSTILKNNTTIISSDKDTHYHPVNPTIVCSTNKTEIICASITQPSISNSNNHWSSSVLRFNSTTVRSTLPSSAGSNETSINVPFSSSTESNASTSSTSTSNSKTVRSTLPSSAGSNETSINVPFSSSTESNTSTSSTSTSNSKTVRSTLPSSAGSNETSINVPFSSSTESNASTSSTSTSNSKTVRSTPFSSAGIIMTSLSQRNNKSASSYASSNSKCYNTADSCRKVHSTPSYLLTSSYTSEGVDYDCSLVSTKLKINDTNCLNNKHTTKSCLKTSVTTTIPTLEIKTARKSSSNTIGLHSYPTSSPNKSISSAPIIGYISSFKTIKTASPSYQTSDLTTITTITSLNNPGSTAVENTHESNDKSRKTSSNDISSKHSVIKETKDAVESSNKSHQTNTLKCSSIIIASSSHNSYESLGGTTLTLTLSKVYSPQNNDTLPFLEISEVNPSRTVLPESSKMMQYLTSTEERNKTARNTIATNIVSISTFHFEGEGNAIRMGYTQLLLMLIGIIVMNIGT",glycan array binding signal (z-score),[1],-0.549
same,glycan array binding signal (z-score),[2],1.65
same,glycan array binding signal (z-score),[3],-0.128
same,glycan array binding signal (z-score),[4],-0.553
same,glycan array binding signal (z-score),[5],-0.557
same,glycan array binding signal (z-score),Gal(a1-3)GlcNAc,0.208
same,glycan array binding signal (z-score),Gal(a1-4)Gal(b1-4)Gal,0.374
same,glycan array binding signal (z-score),Gal(a1-4)Gal(b1-4)GalNAc,1.29
same,glycan array binding signal (z-score),Gal(a1-6)Glc,0.344
same,glycan array binding signal (z-score),Gal(b1-3)Gal,2.4
same,glycan array binding signal (z-score),[6],1.75
same,glycan array binding signal (z-score),[7],0.26
same,glycan array binding signal (z-score),[8],2.42
same,glycan array binding signal (z-score),[9],2.41
same,glycan array binding signal (z-score),[10],2.48
same,glycan array binding signal (z-score),Gal3S6S(b1-4)GlcNAc6S,-0.544
same,glycan array binding signal (z-score),Gal4S(b1-4)GlcNAc,-0.551
same,glycan array binding signal (z-score),Gal6S(b1-4)Glc6S,2.71
same,glycan array binding signal (z-score),[11],-0.556
same,glycan array binding signal (z-score),[12],-0.547
same,glycan array binding signal (z-score),[13],-0.553
same,glycan array binding signal (z-score),[14],1.96
same,glycan array binding signal (z-score),[15],-0.557
same,glycan array binding signal (z-score),[16],-0.549

# From the supplement of paper PMC8728848
